Measurements published in PubChem BioAssay (NCI).
Compounds without any hit were thinned out: in the full panel of roughly 83,000, 20% have a hit.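 The endpoint reported here, percent growth, reads 100 for growth as untreated, 0 for no net growth and -100 for all cells dead.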 A number with no mark means an inactive call. Calls of active or inactive are those of the source. Rule for the calls: active = growth percent below 10; inactive = the rest.

Assays:
Assay in all cases: NCI-60 one-dose screen, 48 h (100 = growth as untreated, 0 = no growth, -100 = all killed)
Settings in all cases: 10 µM unless noted
HCT-15 colon = tested on: HCT-15 colon
HT29 colon = tested on: HT29 colon
SNB-75 CNS = tested on: SNB-75 CNS
SNB-19 CNS = tested on: SNB-19 CNS
U251 CNS = tested on: U251 CNS
PC-3 prostate = tested on: PC-3 prostate
SK-MEL-5 melanoma = tested on: SK-MEL-5 melanoma
UACC-62 melanoma = tested on: UACC-62 melanoma
LOX IMVI melanoma = tested on: LOX IMVI melanoma
SK-MEL-28 melanoma = tested on: SK-MEL-28 melanoma
SK-MEL-2 melanoma = tested on: SK-MEL-2 melanoma
EKVX NSCLC = tested on: EKVX NSCLC
SN12C renal = tested on: SN12C renal
UO-31 renal = tested on: UO-31 renal
TK-10 renal = tested on: TK-10 renal
ACHN renal = tested on: ACHN renal
CAKI-1 renal = tested on: CAKI-1 renal
A498 renal = tested on: A498 renal
CCRF-CEM leukemia = tested on: CCRF-CEM leukemia
MOLT-4 leukemia = tested on: MOLT-4 leukemia

SMILES	growth (HCT-15 colon)	growth (HT29 colon)	growth (SNB-75 CNS) [%]	growth (SNB-19 CNS)	growth (U251 CNS)	growth (PC-3 prostate)	growth (SK-MEL-5 melanoma)	growth (UACC-62 melanoma)	growth (LOX IMVI melanoma)	growth (SK-MEL-28 melanoma)	growth (SK-MEL-2 melanoma)	growth (EKVX NSCLC)	growth (SN12C renal)	growth (UO-31 renal)	growth (TK-10 renal)	growth (ACHN renal)	growth (CAKI-1 renal)	growth (A498 renal)	growth (CCRF-CEM leukemia)	growth (MOLT-4 leukemia)
COc1ccc2c(c1)oc1c(C)c3c(c(C)c12)C(=O)N(CCOS(C)(=O)=O)C3=O	102%	101%	103	95.4%	108%	96.5%	101%	87.8%	90.3%	102%	101%	107%	94%	88.2%	124%	97.1%	95.4%	129%	100%	94.7%
C=CN(C(=O)N1CCN(c2cc3c(cc2F)c(=O)c(C(=O)O)cn3C2CC2)CC1)c1nc(-c2ccc(Cl)cc2)cs1	24.6%	40.2%	80	59.5%	23.6%	40.3%	81.9%	60.3%	28.6%	62%	86.5%	81.8%	54.5%	55.9%	83.6%	70.5%	2.83% (active)	56%	33.5%	58.2%
c1ccc(-c2ccc3c(c2)C2(CCNCC2)CN3)cc1	99.6%	96.5%	73.8	101%	102%	86.9%	99.1%	84.6%	89.9%	110%	93.4%	75.9%	98.7%	66.1%	125%	93%	93%	104%	112%	85.7%
Cc1ccc(C(=O)c2ccc(CC(=O)N/N=C/c3cccc(O)c3O)n2C)cc1	15.7%	86.7%	25.4	46%	26%	59.2%	34.6%	39.1%	17.3%	80%	95.3%	58.8%	46.8%	14.2%	38.8%	13.5%	37.3%	93.3%	13.1%	11.2%
O=c1oc2c(cc1-c1ccccc1)c(=O)[nH]c1ccccc12	98.2%	96.6%	92.7	97.4%	93.4%	96.3%	99.4%	95.5%	95.8%	99.7%	107%	91.4%	96.6%	96.6%	99.4%	102%	97.5%	96.9%	101%	99.7%
OC1CSSC1Cn1cnc2c(Nc3ccc(OCc4cccc(F)c4)c(Cl)c3)ncnc21 (stereo not given)	-64% (active)	3.96% (active)	54.1	-49.4% (active)	-26.3% (active)	-69.3% (active)	-55.6% (active)	-68.9% (active)	-82.6% (active)	-9.14% (active)	-33.4% (active)	-71.9% (active)	30.5%	11.9%	-5.98% (active)	15.6%	19.6%	69.6%	-8.33% (active)	-41.8% (active)
CCOC(=O)c1c(NC(=O)c2ccccc2)sc2c3c(ccc12)OCN(C)C3	-48.4% (active)	-20.3% (active)	79.3	8.15% (active)	-13% (active)	21.7%	-40.3% (active)	-71.2% (active)	-90.8% (active)	-92.2% (active)	-34.4% (active)	26.3%	20.4%	-75.6% (active)	68.5%	-68.7% (active)	-42% (active)	46.5%	-0.327% (active)	-33% (active)
COC(=O)c1c2c(c(C)[n+]([O-])c1C)C(=O)C(NCc1ccccc1)=CC2=O	5.71% (active)	12.7%	125	7.59% (active)	1.71% (active)	8.92% (active)	-84.9% (active)	-16.6% (active)	8.65% (active)	61.3%	23.6%	34%	2.86% (active)	42.1%	113%	35.4%	22.3%	98.6%	21.9%	16.4%
CS(=O)/C(C#N)=C\C=C\c1cccc(Cl)c1 (stereo not given)	-6.41% (active)	8.51% (active)	22.5	27.2%	17.3%	30.6%	32.3%	0.315% (active)	-53.2% (active)	24.8%	31.9%	38.9%	19.9%	21.4%	35%	3.18% (active)	20.5%	12.1%	2.45% (active)	7.07% (active)
CC[C@H](Nc1nc(N)nc(C)c1C#N)c1nc2cccc(CN(C)c3ncc(C(=O)NO)cn3)c2c(=O)n1-c1ccccc1	42.8%	-18.4% (active)	29.1	11%	-69.6% (active)	14.6%	-92.2% (active)	-80% (active)	-86.6% (active)	6.03% (active)	-5.85% (active)	35.3%	2.71% (active)	-4.88% (active)	-21.8% (active)	24%	18.1%	-40% (active)	15.3%	9.84% (active)
N[C@@H]1CCC[C@H]1NCCCCN1C(=O)c2cccc3cc([N+](=O)[O-])cc(c23)C1=O	59.9%	14.3%	38.1	39.1%	33.7%	39%	62.4%	66.3%	14.9%	85.7%	78.2%	61.5%	27.4%	61.9%	44.1%	13.3%	97.7%	52.8%	1.99% (active)	-3.36% (active)
O=C(O)c1cn(C2CC2)c2cc(N3CCN(C(=O)N/N=C/c4cccc5ccccc45)CC3)c(F)cc2c1=O	97.9%	105%	97	85.9%	100%	105%	94%	88.7%	67.8%	98.1%	101%	102%	96.6%	80.1%	94.1%	101%	90.1%	86.1%	112%	100%
Cc1oc(-c2ccc(Cl)cc2)nc1C1=NN(C(=O)c2ccncc2)C(c2ccccc2)C1 (stereo not given)	91.3%	96.6%	92.8	80.3%	92.8%	83.7%	97.3%	72.9%	92.7%	89.7%	97.2%	95.8%	88.7%	59.5%	114%	92%	76%	78%	93.4%	77.1%
C=C1CC[C@@H]2C(C)(C)[C@H](O)CC[C@@]2(C)[C@@H]1COc1ccc2ccc(=O)oc2c1	56.2%	84.1%	98.5	86.2%	83.1%	25.2%	19.1%	24.5%	36.5%	73.6%	63.8%	57.8%	67.3%	-3.4% (active)	96.3%	49%	39.6%	64.5%	26.2%	31.6%
CCCCCCCCn1ccc2cc(NC(=O)CN=[N+]=[N-])ccc21	96.8%	104%	99.6	97.1%	88.7%	91.2%	98%	84.2%	104%	109%	99.3%	84.9%	107%	70%	111%	104%	93.3%	96.7%	39%	93.3%
